From PubChem BioAssay (NCATS)
Records with an inconclusive call do not appear. Calls of active or inactive are those of the source. Calls follow the shape of the dose curve; as a rule, active = well fitted inhibition curve with a large enough effect; inconclusive = small, poorly fitted or top-dose-only effect; inactive = flat fitted curve, though single readings scatter.

How the values were obtained:
Assay in all cases: qHTS profiling for inhibitors of Plasmodium falciparum proliferation (AID 504749); also: nearly all actives have a fitted effect of over 60% in size
Settings in all cases: P. falciparum in erythrocytes, SYBR Green DNA, 72 h; series mostly up to 28.7 µM
[1] = tested on: CP325
Method in brief: (§1)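 Readout was DNA-dye fluorescence from lysed cultures, ex 485/em 535 nm. Parasitized red cells had grown 72 h with compound; data scaled between 0.29 uM artemisinin and DMSO wells and corrected using vehicle-only plates.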

[2] = tested on: CP329
Method in brief: as §1

[3] = tested on: CP335
Method in brief: as §1

[4] = tested on: DFO2036
Method in brief: as §1

[5] = tested on: DIV14
Method in brief: as §1

[6] = tested on: DIV17
Method in brief: as §1

[7] = tested on: DIV30
Method in brief: as §1

[8] = tested on: Dd2
Method in brief: as §1

[9] = tested on: ECU
Method in brief: as §1

[10] = tested on: FAB9
Method in brief: as §1

Measured: Potency

NC(=O)c1cnccn1
inactive: [1] | [2] | [3] | [4] | [5] | [6] | [7] | [8] | [9] | [10]

Clc1cccc(Cl)c1NC1=NCCN1
inactive: [1] | [2] | [3] | [4] | [5] | [6] | [7] | [8] | [9] | [10]

NS(=O)(=O)c1cc2c(cc1Cl)NC=NS2(=O)=O
inactive: [1] | [2] | [3] | [4] | [5] | [6] | [7] | [8] | [9] | [10]

NNCCc1ccccc1
inactive: [1] | [2] | [3] | [4] | [5] | [6] | [7] | [8] | [9] | [10]

O=c1[nH]cnc2[nH]ncc12
inactive: [1] | [2] | [3] | [4] | [5] | [6] | [7] | [8] | [9] | [10]

NCCCC(N)(C(=O)O)C(F)F (stereo not given)
inactive: [1] | [2] | [3] | [4] | [5] | [6] | [7] | [8] | [9] | [10]

O=C1CCC(N2C(=O)c3ccccc3C2=O)C(=O)N1 (stereo not given)
inactive: [1] | [2] | [3] | [4] | [5] | [6] | [7] | [8] | [9] | [10]

NCCc1ccc(O)c(O)c1
inactive: [1] | [2] | [3] | [4] | [5] | [6] | [7] | [8] | [9] | [10]

CCc1ccc(CCOc2ccc(CC3SC(=O)NC3=O)cc2)nc1 (stereo not given)
inactive: [1] | [2] | [3] | [4] | [5] | [6] | [7] | [8] | [9] | [10]

CC(c1cc2ccccc2s1)N(O)C(N)=O (stereo not given)
inactive: [1] | [2] | [3] | [4] | [5] | [6] | [7] | [8] | [9] | [10]

CC(C[N+](C)(C)C)OC(N)=O (stereo not given)
inactive: [1] | [2] | [3] | [4] | [5] | [6] | [7] | [8] | [9] | [10]

CC(C)NCC(O)COc1ccc(COCCOC(C)C)cc1 (stereo not given)
inactive: [1] | [2] | [3] | [4] | [5] | [6] | [7] | [8] | [9] | [10]

N[C@@H]1CONC1=O
inactive: [1] | [2] | [3] | [4] | [5] | [6] | [7] | [8] | [9] | [10]

CCCCNc1cc(C(=O)O)cc(S(N)(=O)=O)c1Oc1ccccc1
inactive: [1] | [2] | [3] | [4] | [5] | [6] | [7] | [8] | [9] | [10]

Oc1ccc(C2CNCCc3c2cc(O)c(O)c3Cl)cc1 (stereo not given)
inactive: [1] | [2] | [3] | [4] | [5] | [6] | [7] | [8] | [9] | [10]

O=c1n(CCCN2CCN(c3cccc(Cl)c3)CC2)nc2ccccn12
inactive: [1] | [2] | [3] | [4] | [5] | [6] | [7] | [8] | [9] | [10]

Cc1[nH]c(=O)c(C#N)cc1-c1ccc2nccn2c1
inactive: [1] | [2] | [3] | [4] | [5] | [6] | [7] | [8] | [9] | [10]

N#Cc1ccc(C(c2ccc(C#N)cc2)n2cncn2)cc1
inactive: [1] | [2] | [3] | [4] | [5] | [6] | [7] | [8] | [9] | [10]

Cc1[nH]c(=O)c(C#N)cc1-c1ccncc1
inactive: [1] | [2] | [3] | [4] | [5] | [6] | [7] | [8] | [9] | [10]

Nc1ccc(S(=O)(=O)Nc2ccnn2-c2ccccc2)cc1
inactive: [1] | [2] | [3] | [4] | [5] | [6] | [7] | [8] | [9] | [10]
